# Only some compounds are listed: those with a hit (about 8.9% of all), similar ones and a draw of the others.
# 12-hLO inh: 12-hLO (ALOX12) enzyme inhibition; purified 12-hLO, xylenol orange hydroperoxide absorbance; Potency, µM (doses to about 57.1 µM), inactives show at the top dose activity change, negative = inhibition, most hits filed as inhibitors; hit rate 0.12% among 150,000; AID 1452; also: potency is read from the fitted curve at half-maximal effect; nearly all actives have a fitted effect of over 55% in size
#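 Purified human 12hLO (150 nM), preincubated 15 min with compound, then 40 uM arachidonic acid for 30 min, room temperature, Hepes pH 7.0 with 0.01% Triton X-100. Hydroperoxide detected by ferrous iron/xylenol orange; 573/405 nm absorbance ratio gives reaction progress.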
# ALDH1A1 inh: inhibitors of human aldehyde dehydrogenase 1A1; P00352; Purified ALDH1A1, NADH fluorescence, propionaldehyde substrate; Potency, µM (doses to about 75.3 µM), without a hit: at the highest dose activity, negative = inhibition, usual class: inhibitors; hit rate 7.3% among 220,000; AID 1030; active = well fitted inhibition curve with a large enough effect, not every such curve was filed as active; inconclusive = small, poorly fitted or top-dose-only effect, or another doubt; inactive = no such curve, though single readings can be large or run the other way;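 also: potency is read from the fitted curve at half-maximal effect; plate controls were no enzyme wells and a reference inhibitor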
# Target sequence (P00352 whole entry, looked up): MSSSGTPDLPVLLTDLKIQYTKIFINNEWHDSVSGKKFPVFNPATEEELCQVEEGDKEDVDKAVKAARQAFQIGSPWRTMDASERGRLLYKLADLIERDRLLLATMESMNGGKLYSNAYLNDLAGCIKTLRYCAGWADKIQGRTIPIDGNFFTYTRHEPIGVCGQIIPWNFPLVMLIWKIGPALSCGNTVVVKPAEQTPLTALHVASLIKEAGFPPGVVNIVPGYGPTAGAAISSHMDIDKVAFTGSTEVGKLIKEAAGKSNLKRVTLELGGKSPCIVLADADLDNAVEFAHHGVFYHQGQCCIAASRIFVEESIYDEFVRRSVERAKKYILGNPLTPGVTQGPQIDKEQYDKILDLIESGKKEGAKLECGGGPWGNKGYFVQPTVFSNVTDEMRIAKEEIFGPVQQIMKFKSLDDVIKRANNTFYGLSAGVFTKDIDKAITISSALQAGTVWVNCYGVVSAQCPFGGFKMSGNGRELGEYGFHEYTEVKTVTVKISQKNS
# HPGD inh: inhibitors of human 15-hydroxyprostaglandin dehydrogenase (HPGD); AID 894; Potency, µM, inactives show top-dose activity change, negative = inhibition, hits mostly inhibitors; purified HPGD, NADH fluorescence kinetic, PGE2 substrate; hit rate 4.3% among 150,000; active = well fitted inhibition curve with a large enough effect, not every such curve was filed as active; inconclusive = small, poorly fitted or top-dose-only effect, or another doubt; inactive = no such curve, though single readings can be large or run the other way; also: potency is read from the fitted curve at half-maximal effect
#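 20 nM HPGD preincubated 15 min at room temperature with compound in 50 mM Tris-HCl pH 8, 0.01% Tween 20. Started with 1 mM NAD+ and 30 uM prostaglandin E2; NADH fluorescence (360/450 nm) read 5 times over 30-s intervals, last minus first.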
# IMPase Li cell: membrane-permeable IMPase blocker, potentiated with lithium; Potency, µM (titrated, usually from 59.4 µM), inactives show at the highest dose activity, negative = IMPase inhibition, actives largely listed as inhibitors; CHO-M1 cells, IP1 TR-FRET (IP-One), carbachol + lithium; hit rate 0.35% among 210,000;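 also: IP1 builds up when IMPase is blocked and the TR-FRET signal falls; potency is read from the fitted curve at half-maximal effect; plate controls were basal vehicle for no effect and high inhibitor control for full effect; nearly all actives have a fitted effect of over 50% in size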
#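 Concentration–response in CHO-M1 cells, lithium-potentiated; 30 min at 37C. IP1 detected by competitive TR-FRET after 10 min lysis at RT. Hill-fitted AC50.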
# IMPase cell inh: cell-permeable inhibitors of inositol monophosphatase (IMPase); CHO-M1 cells, IP1 accumulation, HTRF TR-FRET ratio; inhibition (IP1 accumulation), % at 46.1 µM; 120,000 tested, under 10 active; AID 901; active = well fitted curve in the direction sought with a large enough effect in the signal ratio, not every such curve was filed as active; inconclusive = small, poorly fitted or top-dose-only effect, or a change in a side signal; inactive = no such curve, though single readings can be large or run the other way; the % refers to the signal ratio;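 also: cells stimulated with carbachol in lithium chloride buffer; plate controls were DMSO basal wells for no effect and reference inhibitor wells for full effect; higher means more IMPase inhibition seen as more IP1 and lower FRET ratio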
# Target sequence (P97697 whole entry, looked up): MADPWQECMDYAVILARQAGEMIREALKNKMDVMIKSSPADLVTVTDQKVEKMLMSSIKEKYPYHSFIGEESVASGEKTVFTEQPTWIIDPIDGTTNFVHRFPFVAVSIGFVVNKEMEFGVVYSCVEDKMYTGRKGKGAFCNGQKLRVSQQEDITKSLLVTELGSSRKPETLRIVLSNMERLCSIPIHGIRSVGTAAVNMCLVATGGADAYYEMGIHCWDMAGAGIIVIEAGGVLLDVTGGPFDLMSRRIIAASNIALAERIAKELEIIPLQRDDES
#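 CHO-M1, 2000 cells/well, cultured 16–30 h; cpd up to 46 uM; carbachol (50 uM solution, stimulation buffer w/ 50 mM LiCl, pH 7.4), 30 min 37C; IP-One TR-FRET, 10 min RT; Ex 320/Em 665, 620; Hill-fit AC50.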
# NPSR antag: blocks cAMP signaling of the human neuropeptide S receptor; Q6W5P4; CHO-NPSR cells, cAMP TR-FRET, antagonist mode; Potency, µM (doses to about 38.3 µM), for inactives: at the top dose activity change, negative = inhibition, most hits filed as inhibitors; hit rate 1% among 220,000; also: potency is read from the fitted curve at half-maximal effect; nearly all actives have a fitted effect of over 50% in size
# * = called active by the depositor; ? = inconclusive; . = no result shown; [ ] = another dose, or the depositor's remark. Unless noted, calls follow the shape of the dose curve; as a rule, active = well fitted curve in the direction sought with a large enough effect; inconclusive = small, poorly fitted or top-dose-only effect, or another doubt; inactive = no such curve, though single readings can be large; an effect the other way counts as inactive or inconclusive. Unless noted, % is scaled to controls: 0 for no effect and ±100 for the full control effect.
SMILES,12-hLO inh,ALDH1A1 inh,HPGD inh,IMPase Li cell,IMPase cell inh,NPSR antag
C=CCNc1nnc(SC2CC(=O)N(c3ccc(OC)cc3)C2=O)s1 (stereo not drawn),0.1%,2µM*,?,1.8%[38.3 µM],3.6,3.8%[46.1 µM]
CC(=O)Oc1cccc(N2C(=O)C3C(C2=O)C2C=CC3C23CC3)c1 (stereo not drawn),-4.4%,20µM*,-13.5%,-7.1%[38.3 µM],-2.6,-6.7%[46.1 µM]
Cc1cc2cc(CNC(=O)c3ccc(S(=O)(=O)N4CCCC4)cc3)ccc2n1C,-2.7%,20µM*,-6.2%,20.2%[38.3 µM],-13.3,9.1%[46.1 µM]
Cc1ccc(S(=O)(=O)N2CCOCC2)cc1NC(=O)COC(=O)CNC(=O)c1ccc(C(C)(C)C)cc1,4.4%,7.94µM*,-10.7%,-0.3%,.,5.5%
COc1cccc(CNC(=O)CCC2CCCN(C(=O)c3cccc4c(C)c(C)[nH]c34)C2)c1 (stereo not drawn),.,28.2µM*,.,.,.,20.1%
C/C(=N\NC(=O)COc1ccccc1-c1ccccc1)c1cccnc1,.,14.1µM*,.,26.8%,.,-16.7%
CC(CO)(CO)N=Cc1cc(I)cc(I)c1O,-21.5%[11.4 µM],-11.5%[13.5 µM],-8.5%,-21.6%,.,.
COc1ccccc1/C=C(/C(=O)OCC(=O)Nc1ccccc1C(C)C)c1ccccc1,-3.0%,-2.0%,-14.6%,7.5%,10.6,-48.8%
CCOC(=O)CSc1nnc(CNc2ccc(Cl)cc2)n1-c1ccccc1,-8.0%,10µM*,-11.4%,6.1%[38.3 µM],9.4,-28.6%[46.1 µM]
Cc1nc(-n2ncc(C#N)c2N)c2c3c(sc2n1)CCC3,5.9%,9.0%,-19.4%,-3.6%[38.3 µM],6.3,-6.9%[46.1 µM]
CC(C)Cn1c(N)c(C(=O)COC(=O)c2cc(F)cc(F)c2)c(=O)n(C)c1=O,.,4.3%,.,11.1%,.,-21.2%
O=C(N/N=C/C=C\c1ccco1)c1cccs1,.,28.2µM*,.,12.2%,.,-49.5%
O=C(Cc1ccccc1)NC(=S)Nc1cccc(C(F)(F)F)c1,?,-5.5%,.,.,-10.9,-19.4%[46.1 µM]
Cc1cccc(CCNC(=O)C2CCCN(S(=O)(=O)c3cccc4nsnc34)C2)c1 (stereo not drawn),12.0%,2.7%,-19.7%,22.4%,1.1,-19.2%[46.1 µM]
O=C(O)CCCN=C1NC2(CCCC2)Cc2ccccc21,-1.5%,4.8%,2.8%,-4.3%,8.5,-10.7%[46.1 µM]
O=S(=O)(CCN1CCN(C(c2ccccc2)c2ccccc2)CC1)C(F)(F)F,-2.5%,0.355µM*,-5.6%,28.0%[38.3 µM],19.9,?
CCOc1ccc(NC(=O)CN2CCN(CC(=O)Nc3ccc4c(c3)OCCO4)CC2)cc1,3.9%,8.91µM*,-15.1%,10.3%[38.3 µM],18.2,-20.3%[46.1 µM]
C=CCn1c(O)c(N=NC(=S)Nc2ccccc2F)c2ccccc21,.,28.2µM*,.,-0.5%,.,-34.3%
CCCSc1nc(-n2ncc(C#N)c2N)c2c3c(sc2n1)CCC(C)C3 (stereo not drawn),-3.9%,3.98µM*,?,34.5%[38.3 µM],7.3,?
COC(=O)c1cccnc1NC(=S)NNC(=O)c1ccccc1,11.8%,?,25.1µM*,-3.0%[38.3 µM],8.0,-14.6%[46.1 µM]
CC(=O)c1cccc(CN2CCN(Cc3ccc(F)cc3)C(CCO)C2)c1 (stereo not drawn),.,28.2µM*,.,16.6%,.,-2.1%
CCc1nn2c(=O)cc(COc3ccc(/C=C4\C(=N)N5N=C(C)SC5=NC4=O)cc3)nc2s1,.,8.91µM*,.,-7.9%,.,-48.8%
O=C(N/N=C/C=C/c1ccco1)c1ccncc1,.,.,.,.,.,48.2%
NC1=NC(=O)/C(=C/c2cn(CCC(=O)O)nc2-c2ccc(Cl)cc2)S1,-8.3%,25.1%,12.6µM*,4.1%,4.9,6.4%
COc1ccc(N2C(=O)CC(Sc3ncccc3C(=O)O)C2=O)cc1 (stereo not drawn),-4.7%,?,-4.1%,15.0%[38.3 µM],-8.6,-6.6%[46.1 µM]
SMILES,12-hLO inh,ALDH1A1 inh,HPGD inh,IMPase Li cell,IMPase cell inh,NPSR antag
Cn1nnnc1P(=O)(c1ccccc1)c1ccccc1,-4.1%,2.7%,-11.1%,4.8%[38.3 µM],-19.1,6.4%[46.1 µM]
Cc1ccc2oc(-c3ccc(NC(=O)c4cccc(F)c4)c(C)c3)nc2c1,.,.,.,.,-1.0,.
N#Cc1c(-c2cccc(Br)c2)cc(-c2cccnc2)nc1N,0.6%,?,?,?,.,-29.5%
CC1=NN(c2ccccc2)C(=O)/C1=C\N1CC(C)OC(C)C1 (stereo not drawn),0.1%,25.1µM*,-1.9%,-12.6%[38.3 µM],-13.6,-7.2%[46.1 µM]
Cc1ccc(S(=O)(=O)N(C)C)cc1NC(=O)CN1CCN(Cc2ccccc2)CC1,.,0.7%,.,7.3%,.,6.4%
CCCCC#CC1C=CC(OC(C)=O)C(COC(C)=O)O1 (stereo not drawn),.,3.55µM*,.,.,.,.
O=C(O)CCC(=O)N1N=C(c2c(-c3ccccc3)c3cc(Cl)ccc3[nH]c2=O)CC1c1ccccc1 (stereo not drawn),.,5.4%,.,15.8%,.,6.7%
O=C(COc1ccccc1O)c1cccs1,-6.0%,14.7%,?,4.4%[38.3 µM],4.4,-3.9%[46.1 µM]
COc1ccc(CCC(=O)NC(C)C)cc1,-1.2%,22.7%,-19.0%,0.1%,.,9.8%
CC(=O)c1cccc(NC(=O)CN(C)Cc2ccc(OC(F)F)cc2)c1,.,11.2µM*,.,.,.,9.1%
CC1CC(C)CN(C(=O)COC(=O)CCc2nc3ccccc3c(=O)[nH]2)C1 (stereo not drawn),1.8%,3.55µM*,-9.0%,-7.6%,.,9.2%
CCOC(=O)c1sc(C)c2c(=O)n(Cc3ccc(Cl)cc3)c(C)nc12,-3.1%,?,-17.9%,16.2%[38.3 µM],-6.0,-21.4%[46.1 µM]
CCOc1ccc(NC(=O)c2ccc(CNc3c(N4CCCC4)c(=O)c3=O)cc2)cc1,.,.,.,.,.,-0.5%
Cc1cn(-c2ccc(Br)cc2)[nH]c1=O,3.5%,3.9%,25.1µM*,4.0%,15.4,?
CSc1nc(C)c(Oc2ccccc2)c(=O)n1C,-1.5%,13.3%,12.6µM*,24.0%[38.3 µM],0.2,-9.8%[46.1 µM]
CCNc1nc(C)nc2c1oc1ccccc12,-3.6%,-2.7%,-1.9%,13.2%[38.3 µM],0.5,6.3%[46.1 µM]
O=C(O)c1ccc2c3c(cccc13)C(=O)N(c1ccccc1)C2=O,.,?,.,2.4%,.,-0.5%
O=C1C2C3C=CC(CO)(O3)C2C(=O)N1c1ccc(-c2ccccc2)cc1 (stereo not drawn),?,0.126µM*,1.41µM*,12.1%[38.3 µM],-3.1,-13.8%[46.1 µM]
O=C(O)[C@@H](c1ccccc1)[C@@H](C(=O)O)c1ccccc1,-0.2%[11.4 µM],-0.8%[13.5 µM],-6.3%,3.0%,.,.

# High-throughput results as filed in PubChem BioAssay.
